{"source": "PubChem BioAssay AID1159580", "about": "(chemical genetic matrix, 2015)", "experiment": "chemical genetic growth profiling, strain panel (AID 1159580);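 also: tested at 20 µM; growth read once vehicle control cultures reached saturation at 30 °C; 1 = growth at the plate median or of vehicle wells; lower values mean less growth of the strain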", "details": "growth OD", "note": "Values joined by “and” are separate entries in the source; they are usually repeats but may differ in a detail not shown here. Equal entries are not always repeated. The whole screen tested about 5,500 compounds, of which about 2,000 (36%) were called active. Roughly 18% stayed inconclusive and do not appear here. The list shows a part of the results. Values without a mark were called inactive. Rule as the data show it: active = normalized growth mostly below about 0.91 (no sharp cut-off); inconclusive = no clear call, values can overlap the other calls; inactive = mostly above about 0.92.", "data": [{"compound": "CN1C(C(=O)Nc2ccccn2)=C(O)c2ccccc2S1(=O)=O", "values": [{"measurement": "normalized growth", "setting": "S. cerevisiae deletion strains, locus YKL009W, strain mrt4, stronger effect = lower value", "result": 0.963}, {"measurement": "normalized growth", "setting": "S. cerevisiae deletion strains, locus YKL068W, stronger effect = lower value", "result": "0.925 (active)"}, {"measurement": "normalized growth", "setting": "S. cerevisiae deletion strains, locus YKL085W, strain MDH1 (second series), stronger effect = lower value", "result": 0.935}, {"measurement": "normalized growth", "setting": "S. cerevisiae deletion strains, locus YKL085W, strain MDH1, stronger effect = lower value", "result": 0.935}, {"measurement": "normalized growth", "setting": "S. cerevisiae deletion strains, locus YKL160W, strain elf1, stronger effect = lower value", "result": 0.933}, {"measurement": "normalized growth", "setting": "S. cerevisiae deletion strains, locus YKL190W, strain CNB1, stronger effect = lower value", "result": 1.01}, {"measurement": "normalized growth", "setting": "S. cerevisiae deletion strains, locus YKR001C, strain vps1, stronger effect = lower value", "result": 0.969}, {"measurement": "normalized growth", "setting": "S. cerevisiae deletion strains, locus YKR026C, strain gcn3, stronger effect = lower value", "result": 0.958}, {"measurement": "normalized growth", "setting": "S. cerevisiae deletion strains, locus YKR091W, strain srl3, stronger effect = lower value", "result": 0.968}, {"measurement": "normalized growth", "setting": "S. cerevisiae deletion strains, locus YLL001W, strain dnm1, stronger effect = lower value", "result": 0.963}, {"measurement": "normalized growth", "setting": "S. cerevisiae deletion strains, locus YLL026W, stronger effect = lower value", "result": "0.93 (active)"}, {"measurement": "normalized growth", "setting": "S. cerevisiae deletion strains, locus YLL041C, strain sdh2, stronger effect = lower value", "result": 0.953}, {"measurement": "normalized growth", "setting": "S. cerevisiae deletion strains, locus YLR027C, strain aat2, stronger effect = lower value", "result": 0.932}, {"measurement": "normalized growth", "setting": "S. cerevisiae deletion strains, locus YLR039C, strain RIC1, stronger effect = lower value", "result": 0.984}, {"measurement": "normalized growth", "setting": "S. cerevisiae deletion strains, locus YLR058C, strain SHM2, stronger effect = lower value", "result": 0.982}, {"measurement": "normalized growth", "setting": "S. cerevisiae deletion strains, locus YLR102C, strain apc9, stronger effect = lower value", "result": 0.946}, {"measurement": "normalized growth", "setting": "S. cerevisiae deletion strains, locus YLR113W, strain HOG1, stronger effect = lower value", "result": 0.934}, {"measurement": "normalized growth", "setting": "S. cerevisiae deletion strains, locus YLR221C, strain rsa3, stronger effect = lower value", "result": 0.925}, {"measurement": "normalized growth", "setting": "S. cerevisiae deletion strains, locus YLR258W, strain gsy2, stronger effect = lower value", "result": 0.95}, {"measurement": "normalized growth", "setting": "S. cerevisiae deletion strains, locus YLR262C, strain YPT6 (second series), stronger effect = lower value", "result": 0.919}, {"measurement": "normalized growth", "setting": "S. cerevisiae deletion strains, locus YLR262C, strain YPT6, stronger effect = lower value", "result": 0.998}, {"measurement": "normalized growth", "setting": "S. cerevisiae deletion strains, locus YLR268W, strain sec22, stronger effect = lower value", "result": 0.921}, {"measurement": "normalized growth", "setting": "S. cerevisiae deletion strains, locus YLR320W, strain mms22, stronger effect = lower value", "result": 0.881}, {"measurement": "normalized growth", "setting": "S. cerevisiae deletion strains, locus YLR330W, strain CHS5, stronger effect = lower value", "result": 0.967}, {"measurement": "normalized growth", "setting": "S. cerevisiae deletion strains, locus YLR342W, strain FKS1 (second series), stronger effect = lower value", "result": 0.94}, {"measurement": "normalized growth", "setting": "S. cerevisiae deletion strains, locus YLR342W, strain FKS1, stronger effect = lower value", "result": 0.931}, {"measurement": "normalized growth", "setting": "S. cerevisiae deletion strains, locus YLR357W, strain rsc2, stronger effect = lower value", "result": 1}, {"measurement": "normalized growth", "setting": "S. cerevisiae deletion strains, locus YLR370C, strain arc18, stronger effect = lower value", "result": 0.985}, {"measurement": "normalized growth", "setting": "S. cerevisiae deletion strains, locus YLR371W, strain rom2, stronger effect = lower value", "result": 0.95}, {"measurement": "normalized growth", "setting": "S. cerevisiae deletion strains, locus YLR384C, strain iki3, stronger effect = lower value", "result": 0.961}, {"measurement": "normalized growth", "setting": "S. cerevisiae deletion strains, locus YLR418C, strain cdc73, stronger effect = lower value", "result": 0.905}, {"measurement": "normalized growth", "setting": "S. cerevisiae deletion strains, locus YML016C, strain PPZ1, stronger effect = lower value", "result": 0.965}, {"measurement": "normalized growth", "setting": "S. cerevisiae deletion strains, locus YML032C, strain rad52, stronger effect = lower value", "result": 0.954}, {"measurement": "normalized growth", "setting": "S. cerevisiae deletion strains, locus YML120C, strain ndi1, stronger effect = lower value", "result": 0.95}, {"measurement": "normalized growth", "setting": "S. cerevisiae deletion strains, locus YML124C, strain tub3, stronger effect = lower value", "result": 0.95}, {"measurement": "normalized growth", "setting": "S. cerevisiae deletion strains, locus YMR058W, strain fet3, stronger effect = lower value", "result": 0.961}, {"measurement": "normalized growth", "setting": "S. cerevisiae deletion strains, locus YMR078C, strain ctf18, stronger effect = lower value", "result": 0.926}, {"measurement": "normalized growth", "setting": "S. cerevisiae deletion strains, locus YMR125W, strain sto1, stronger effect = lower value", "result": 0.985}, {"measurement": "normalized growth", "setting": "S. cerevisiae deletion strains, locus YMR129W, stronger effect = lower value", "result": 0.935}, {"measurement": "normalized growth", "setting": "S. cerevisiae deletion strains, locus YMR205C, strain PFK2, stronger effect = lower value", "result": "0.781 (active)"}, {"measurement": "normalized growth", "setting": "S. cerevisiae deletion strains, locus YMR223W, strain ubp8, stronger effect = lower value", "result": 0.97}, {"measurement": "normalized growth", "setting": "S. cerevisiae deletion strains, locus YMR231W, strain pep5, stronger effect = lower value", "result": 0.97}, {"measurement": "normalized growth", "setting": "S. cerevisiae deletion strains, locus YMR263W, strain SAP30, stronger effect = lower value", "result": 0.996}, {"measurement": "normalized growth", "setting": "S. cerevisiae deletion strains, locus YMR307W, strain GAS1, stronger effect = lower value", "result": "0.836 and 1"}, {"measurement": "normalized growth", "setting": "S. cerevisiae deletion strains, locus YNL067W, strain RPL9B, stronger effect = lower value", "result": 1}, {"measurement": "normalized growth", "setting": "S. cerevisiae deletion strains, locus YNL071W, strain lat1, stronger effect = lower value", "result": "0.786 (active)"}, {"measurement": "normalized growth", "setting": "S. cerevisiae deletion strains, locus YNL128W, strain TEP1, stronger effect = lower value", "result": 1.02}, {"measurement": "normalized growth", "setting": "S. cerevisiae deletion strains, locus YNL153C, strain GIM3, stronger effect = lower value", "result": 0.984}, {"measurement": "normalized growth", "setting": "S. cerevisiae deletion strains, locus YNL175C, strain NOP13, stronger effect = lower value", "result": 0.971}, {"measurement": "normalized growth", "setting": "S. cerevisiae deletion strains, locus YNL183C, strain NPR1, stronger effect = lower value", "result": 0.919}, {"measurement": "normalized growth", "setting": "S. cerevisiae deletion strains, locus YNL197C, strain WHI3, stronger effect = lower value", "result": 0.97}, {"measurement": "normalized growth", "setting": "S. cerevisiae deletion strains, locus YNL209W, strain ssb2, stronger effect = lower value", "result": 0.982}, {"measurement": "normalized growth", "setting": "S. cerevisiae deletion strains, locus YNL224C, strain SQS1, stronger effect = lower value", "result": 0.968}, {"measurement": "normalized growth", "setting": "S. cerevisiae deletion strains, locus YNL233W, strain BNI4, stronger effect = lower value", "result": 0.993}, {"measurement": "normalized growth", "setting": "S. cerevisiae deletion strains, locus YNL248C, strain rpa49, stronger effect = lower value", "result": "1.26 [resistant] (active)"}, {"measurement": "normalized growth", "setting": "S. cerevisiae deletion strains, locus YNL250W, strain rad50, stronger effect = lower value", "result": 0.923}, {"measurement": "normalized growth", "setting": "S. cerevisiae deletion strains, locus YNL271C, strain bni1, stronger effect = lower value", "result": "0.911 (active)"}, {"measurement": "normalized growth", "setting": "S. cerevisiae deletion strains, locus YNL298W, strain CLA4, stronger effect = lower value", "result": 0.935}, {"measurement": "normalized growth", "setting": "S. cerevisiae deletion strains, locus YNL307C, strain MCK1, stronger effect = lower value", "result": "0.82 (active)"}, {"measurement": "normalized growth", "setting": "S. cerevisiae deletion strains, locus YNL322C, strain KRE1 (second series), stronger effect = lower value", "result": 0.943}, {"measurement": "normalized growth", "setting": "S. cerevisiae deletion strains, locus YNL322C, strain KRE1, stronger effect = lower value", "result": "0.973 and 1"}, {"measurement": "normalized growth", "setting": "S. cerevisiae deletion strains, locus YNR049C, strain mso1, stronger effect = lower value", "result": 0.964}, {"measurement": "normalized growth", "setting": "S. cerevisiae deletion strains, locus YNR052C, strain pop2, stronger effect = lower value", "result": 0.965}, {"measurement": "normalized growth", "setting": "S. cerevisiae deletion strains, locus YOL006C, strain TOP1, stronger effect = lower value", "result": 0.999}, {"measurement": "normalized growth", "setting": "S. cerevisiae deletion strains, locus YOL012C, strain htz1", "result": 0.613}, {"measurement": "normalized growth", "setting": "S. cerevisiae deletion strains, locus YOL147C, strain pex11, stronger effect = lower value", "result": 0.944}, {"measurement": "normalized growth", "setting": "S. cerevisiae deletion strains, locus YOR001W, strain rrp6, stronger effect = lower value", "result": 0.92}, {"measurement": "normalized growth", "setting": "S. cerevisiae deletion strains, locus YOR061W, strain CKA2, stronger effect = lower value", "result": 0.976}, {"measurement": "normalized growth", "setting": "S. cerevisiae deletion strains, locus YOR069W, strain VPS5, stronger effect = lower value", "result": 0.966}, {"measurement": "normalized growth", "setting": "S. cerevisiae deletion strains, locus YOR070C, strain gyp1, stronger effect = lower value", "result": 0.973}, {"measurement": "normalized growth", "setting": "S. cerevisiae deletion strains, locus YOR080W, strain dia2, stronger effect = lower value", "result": 0.978}, {"measurement": "normalized growth", "setting": "S. cerevisiae deletion strains, locus YOR083W, strain WHI5 (second series), stronger effect = lower value", "result": 0.99}, {"measurement": "normalized growth", "setting": "S. cerevisiae deletion strains, locus YOR083W, strain WHI5, stronger effect = lower value", "result": 0.946}, {"measurement": "normalized growth", "setting": "S. cerevisiae deletion strains, locus YOR106W, strain vam3, stronger effect = lower value", "result": 0.965}, {"measurement": "normalized growth", "setting": "S. cerevisiae deletion strains, locus YOR136W, strain idh2, stronger effect = lower value", "result": 0.988}, {"measurement": "normalized growth", "setting": "S. cerevisiae deletion strains, locus YOR144C, strain elg1, stronger effect = lower value", "result": 0.953}, {"measurement": "normalized growth", "setting": "S. cerevisiae deletion strains, locus YOR184W, strain ser1, stronger effect = lower value", "result": 0.961}, {"measurement": "normalized growth", "setting": "S. cerevisiae deletion strains, locus YOR231W, strain MKK1, stronger effect = lower value", "result": 0.945}, {"measurement": "normalized growth", "setting": "S. cerevisiae deletion strains, locus YOR265W, strain rbl2, stronger effect = lower value", "result": 0.967}, {"measurement": "normalized growth", "setting": "S. cerevisiae deletion strains, locus YOR270C, strain vph1, stronger effect = lower value", "result": 0.954}, {"measurement": "normalized growth", "setting": "S. cerevisiae deletion strains, locus YOR290C, strain snf2, stronger effect = lower value", "result": 0.971}, {"measurement": "normalized growth", "setting": "S. cerevisiae deletion strains, locus YOR316C, strain cot1, stronger effect = lower value", "result": 0.95}, {"measurement": "normalized growth", "setting": "S. cerevisiae deletion strains, locus YPL051W, strain arl3, stronger effect = lower value", "result": 0.961}, {"measurement": "normalized growth", "setting": "S. cerevisiae deletion strains, locus YPL055C, strain LGE1, stronger effect = lower value", "result": 0.987}, {"measurement": "normalized growth", "setting": "S. cerevisiae deletion strains, locus YPL078C, strain atp4, stronger effect = lower value", "result": 0.95}, {"measurement": "normalized growth", "setting": "S. cerevisiae deletion strains, locus YPL106C, strain sse1, stronger effect = lower value", "result": 0.989}, {"measurement": "normalized growth", "setting": "S. cerevisiae deletion strains, locus YPL240C, strain hsp82, stronger effect = lower value", "result": 0.953}, {"measurement": "normalized growth", "setting": "S. cerevisiae deletion strains, locus YPL241C, strain CIN2, stronger effect = lower value", "result": 0.967}, {"measurement": "normalized growth", "setting": "S. cerevisiae deletion strains, locus YPL256C, strain CLN2, stronger effect = lower value", "result": 0.907}, {"measurement": "normalized growth", "setting": "S. cerevisiae deletion strains, locus YPR119W, strain clb2, stronger effect = lower value", "result": 0.931}, {"measurement": "normalized growth", "setting": "S. cerevisiae deletion strains, locus YPR141C, strain kar3, stronger effect = lower value", "result": 0.923}, {"measurement": "normalized growth", "setting": "S. cerevisiae deletion strains, locus YPR163C, strain tif3, stronger effect = lower value", "result": "0.885 (active)"}, {"measurement": "normalized growth", "setting": "S. cerevisiae deletion strains, locus YPR167C, strain met16, stronger effect = lower value", "result": 0.962}, {"measurement": "normalized growth", "setting": "S. cerevisiae deletion strains, strain wtn01, stronger effect = lower value", "result": 0.961}, {"measurement": "normalized growth", "setting": "S. cerevisiae strains, strain wild type, stronger effect = lower value", "result": 0.984}]}]}
